Data reported in the supplement of paper PMC12067093, “Discovery and optimisation of a covalent ligand for TRIM25 and its application to targeted protein ubiquitination” (Chemical Science, 2025).
Targets with the largest changes are over-represented here; the source holds about 21,000 in all.

Compound: CC1Cc2ccccc2N1C(=O)C1CCCN(C1)C(=O)CCl (mixture of isomers) [TRIM25 ligand 11 (diastereomer mixture)]
Test: probe-labelled cysteine peptide fold change vs DMSO (competition) (log2 fold change); higher = less target engagement (more negative = stronger competition)
Settings: THP-1, incubation time: 4 h
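Also: competitive chemoproteomic profiling in live THP-1 cells with an iodoacetamide desthiobiotin (IA-DTB) probe, comparing probe-labelled peptide intensities in compound-treated cells against DMSO-treated controls.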

## ATP5F1A_P25705_244_KLYCIYVAIGQK (UniProt P25705)
Sequence of UniProt P25705 (P25705 whole entry, looked up): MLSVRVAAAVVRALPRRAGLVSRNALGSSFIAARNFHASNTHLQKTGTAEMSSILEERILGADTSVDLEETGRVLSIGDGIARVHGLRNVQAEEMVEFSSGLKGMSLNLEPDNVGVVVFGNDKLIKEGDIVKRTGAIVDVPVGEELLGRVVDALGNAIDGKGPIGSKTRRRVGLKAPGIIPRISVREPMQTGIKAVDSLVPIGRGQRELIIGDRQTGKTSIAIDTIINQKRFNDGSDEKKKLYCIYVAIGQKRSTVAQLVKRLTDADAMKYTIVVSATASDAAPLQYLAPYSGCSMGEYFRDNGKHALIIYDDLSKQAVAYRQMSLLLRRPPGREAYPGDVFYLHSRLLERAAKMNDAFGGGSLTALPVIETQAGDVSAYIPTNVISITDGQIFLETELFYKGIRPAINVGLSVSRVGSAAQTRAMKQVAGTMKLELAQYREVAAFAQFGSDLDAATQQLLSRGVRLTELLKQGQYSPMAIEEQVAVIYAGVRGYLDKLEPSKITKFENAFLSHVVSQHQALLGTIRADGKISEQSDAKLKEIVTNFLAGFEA
10 µM
  probe-labelled cysteine peptide fold change: -0.433
50 µM
  probe-labelled cysteine peptide fold change: 0.0534

## AHRR_A9YTQ3_485_DVGEDQVHPPLCHFPQR (UniProt A9YTQ3)
10 µM
  probe-labelled cysteine peptide fold change: 0.678
50 µM
  probe-labelled cysteine peptide fold change: 0.583

## ARID1A_O14497_2043_EEEQDQGVSCNK (UniProt O14497)
10 µM
  probe-labelled cysteine peptide fold change: 0.662
50 µM
  probe-labelled cysteine peptide fold change: 0.268

## ARHGAP45_Q92619_528_SATISYYQMMHMQTAPLPVHFQMLCESSK (UniProt Q92619)
Sequence of UniProt Q92619 (Q92619 whole entry, looked up): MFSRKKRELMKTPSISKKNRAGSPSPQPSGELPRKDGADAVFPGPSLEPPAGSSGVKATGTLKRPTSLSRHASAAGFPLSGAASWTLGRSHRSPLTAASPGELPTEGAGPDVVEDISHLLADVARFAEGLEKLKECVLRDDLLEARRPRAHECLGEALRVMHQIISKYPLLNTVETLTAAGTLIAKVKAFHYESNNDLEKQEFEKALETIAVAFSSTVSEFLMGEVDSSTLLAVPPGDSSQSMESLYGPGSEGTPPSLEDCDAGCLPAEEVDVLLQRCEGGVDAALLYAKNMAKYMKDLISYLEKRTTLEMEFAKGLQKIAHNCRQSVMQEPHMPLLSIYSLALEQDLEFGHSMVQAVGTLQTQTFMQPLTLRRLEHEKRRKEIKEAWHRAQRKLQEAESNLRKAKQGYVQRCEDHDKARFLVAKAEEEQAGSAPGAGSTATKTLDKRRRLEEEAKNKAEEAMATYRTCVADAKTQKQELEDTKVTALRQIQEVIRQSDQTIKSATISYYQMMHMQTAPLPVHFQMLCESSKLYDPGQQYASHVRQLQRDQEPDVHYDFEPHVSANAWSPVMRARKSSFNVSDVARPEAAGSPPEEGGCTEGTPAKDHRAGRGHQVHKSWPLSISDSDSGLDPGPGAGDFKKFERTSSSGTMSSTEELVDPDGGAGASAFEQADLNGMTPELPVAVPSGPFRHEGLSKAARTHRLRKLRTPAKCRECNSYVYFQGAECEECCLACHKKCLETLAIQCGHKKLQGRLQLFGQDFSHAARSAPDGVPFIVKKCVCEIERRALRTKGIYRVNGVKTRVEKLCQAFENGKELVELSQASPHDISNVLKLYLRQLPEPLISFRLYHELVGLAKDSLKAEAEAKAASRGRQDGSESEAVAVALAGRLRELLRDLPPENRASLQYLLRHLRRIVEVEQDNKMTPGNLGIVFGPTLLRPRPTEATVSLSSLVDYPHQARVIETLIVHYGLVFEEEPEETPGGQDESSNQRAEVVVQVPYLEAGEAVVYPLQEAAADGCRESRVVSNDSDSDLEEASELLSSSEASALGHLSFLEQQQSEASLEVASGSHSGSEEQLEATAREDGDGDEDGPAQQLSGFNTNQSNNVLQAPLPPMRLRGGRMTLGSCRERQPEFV
10 µM
  probe-labelled cysteine peptide fold change: -0.132
50 µM
  probe-labelled cysteine peptide fold change: -0.236

## AIP_O00170_78_LPVWETIVCTMR (UniProt O00170)
Sequence of UniProt O00170 (O00170 whole entry, looked up): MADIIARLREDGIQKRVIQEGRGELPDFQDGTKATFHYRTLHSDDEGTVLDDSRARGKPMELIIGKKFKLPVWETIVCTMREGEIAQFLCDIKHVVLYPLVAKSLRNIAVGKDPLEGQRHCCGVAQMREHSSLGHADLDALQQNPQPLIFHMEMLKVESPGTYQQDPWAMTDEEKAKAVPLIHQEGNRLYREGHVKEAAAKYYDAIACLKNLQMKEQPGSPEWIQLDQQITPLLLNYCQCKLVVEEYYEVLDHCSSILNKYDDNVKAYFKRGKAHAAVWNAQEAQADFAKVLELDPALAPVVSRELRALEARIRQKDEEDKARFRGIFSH
10 µM
  probe-labelled cysteine peptide fold change: -0.126
50 µM
  probe-labelled cysteine peptide fold change: 1.17

## ASAP1_Q9ULH1_652_QTALGNTVLHYCSMYSKPECLK (UniProt Q9ULH1)
Sequence of UniProt Q9ULH1 (Q9ULH1 whole entry, looked up): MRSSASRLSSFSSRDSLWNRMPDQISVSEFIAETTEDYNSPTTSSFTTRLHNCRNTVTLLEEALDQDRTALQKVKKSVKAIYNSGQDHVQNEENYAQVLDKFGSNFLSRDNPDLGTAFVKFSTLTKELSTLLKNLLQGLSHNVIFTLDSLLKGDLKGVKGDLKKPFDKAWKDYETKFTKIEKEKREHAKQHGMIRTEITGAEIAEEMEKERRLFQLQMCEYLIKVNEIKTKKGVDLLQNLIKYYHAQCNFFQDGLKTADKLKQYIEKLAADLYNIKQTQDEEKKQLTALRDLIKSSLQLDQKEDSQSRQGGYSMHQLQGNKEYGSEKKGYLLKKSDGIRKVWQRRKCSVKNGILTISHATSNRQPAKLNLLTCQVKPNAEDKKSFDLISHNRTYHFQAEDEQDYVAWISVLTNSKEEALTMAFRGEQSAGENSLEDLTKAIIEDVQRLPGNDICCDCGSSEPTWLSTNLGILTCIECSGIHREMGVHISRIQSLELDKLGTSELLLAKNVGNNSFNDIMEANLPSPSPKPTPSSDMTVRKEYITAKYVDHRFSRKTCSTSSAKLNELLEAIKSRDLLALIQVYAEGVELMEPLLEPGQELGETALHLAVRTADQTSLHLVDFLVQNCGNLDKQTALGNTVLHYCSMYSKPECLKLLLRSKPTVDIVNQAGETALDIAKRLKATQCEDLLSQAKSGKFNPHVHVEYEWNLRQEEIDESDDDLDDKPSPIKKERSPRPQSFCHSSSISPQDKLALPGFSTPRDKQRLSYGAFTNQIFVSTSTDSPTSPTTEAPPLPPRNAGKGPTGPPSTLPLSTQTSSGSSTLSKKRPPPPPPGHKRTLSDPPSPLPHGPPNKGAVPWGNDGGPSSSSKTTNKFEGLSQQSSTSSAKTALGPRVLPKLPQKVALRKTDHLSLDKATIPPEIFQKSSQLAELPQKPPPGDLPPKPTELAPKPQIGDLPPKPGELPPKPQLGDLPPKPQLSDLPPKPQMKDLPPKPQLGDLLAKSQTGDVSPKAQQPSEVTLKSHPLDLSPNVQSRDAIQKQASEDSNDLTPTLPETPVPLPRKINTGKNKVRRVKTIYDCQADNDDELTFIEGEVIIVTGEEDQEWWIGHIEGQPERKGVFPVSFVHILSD
10 µM
  probe-labelled cysteine peptide fold change: 0.0362
50 µM
  probe-labelled cysteine peptide fold change: 0.157

## ATP6V1A_P38606_138_WDFTPCK (UniProt P38606)
10 µM
  probe-labelled cysteine peptide fold change: -0.198
50 µM
  probe-labelled cysteine peptide fold change: -0.819

## ANAPC11_Q9NYG5_76_WLHAQQVQQHCPMCR (UniProt Q9NYG5)
Sequence of UniProt Q9NYG5 (Q9NYG5 whole entry, looked up): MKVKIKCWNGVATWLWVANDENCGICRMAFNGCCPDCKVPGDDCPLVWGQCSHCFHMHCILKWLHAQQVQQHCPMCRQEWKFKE
10 µM
  probe-labelled cysteine peptide fold change: -0.122
50 µM
  probe-labelled cysteine peptide fold change: 0.153

## ARF6_P62330_90_HYYTGTQGLIFVVDCADRDRIDEAR (UniProt P62330)
Sequence of UniProt P62330 (P62330 whole entry, looked up): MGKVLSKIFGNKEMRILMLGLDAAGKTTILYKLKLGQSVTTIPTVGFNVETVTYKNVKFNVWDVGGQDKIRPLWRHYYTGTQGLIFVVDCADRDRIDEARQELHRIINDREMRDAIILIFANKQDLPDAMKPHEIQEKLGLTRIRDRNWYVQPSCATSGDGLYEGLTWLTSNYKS
10 µM
  probe-labelled cysteine peptide fold change: -0.368
50 µM
  probe-labelled cysteine peptide fold change: 0.0425

## AMPD2_Q01433_107_SLPGPAPCLK (UniProt Q01433)
10 µM
  probe-labelled cysteine peptide fold change: -0.11
50 µM
  probe-labelled cysteine peptide fold change: -0.295

## BCAT1_P54687_338_EMFGSGTACVVCPVSDILYK (UniProt P54687)
Sequence of UniProt P54687 (P54687 whole entry, looked up): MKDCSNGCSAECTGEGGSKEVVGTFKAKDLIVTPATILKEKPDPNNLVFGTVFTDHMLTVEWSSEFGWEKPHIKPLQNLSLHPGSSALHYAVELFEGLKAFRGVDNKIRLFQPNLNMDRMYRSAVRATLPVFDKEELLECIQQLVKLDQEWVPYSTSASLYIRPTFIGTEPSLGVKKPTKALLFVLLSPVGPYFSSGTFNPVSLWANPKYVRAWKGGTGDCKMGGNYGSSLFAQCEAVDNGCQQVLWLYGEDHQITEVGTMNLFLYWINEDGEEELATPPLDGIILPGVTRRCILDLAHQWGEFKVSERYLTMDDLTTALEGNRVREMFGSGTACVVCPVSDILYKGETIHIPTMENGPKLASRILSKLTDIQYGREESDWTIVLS
10 µM
  probe-labelled cysteine peptide fold change: 0.15
50 µM
  probe-labelled cysteine peptide fold change: 0.0428

## ARSA_P15289_493_GEDPALQICCHPGCTPR (UniProt P15289)
10 µM
  probe-labelled cysteine peptide fold change: 0.139
50 µM
  probe-labelled cysteine peptide fold change: 0.309

## ARPC1B_O15143_26_TQIAICPNNHEVHIYEK (UniProt O15143)
10 µM
  probe-labelled cysteine peptide fold change: 0.062
50 µM
  probe-labelled cysteine peptide fold change: 0.00851

## BIN2_Q9UBW5_205_IGCYVTIFQNISNLR (UniProt Q9UBW5)
10 µM
  probe-labelled cysteine peptide fold change: 0.21
50 µM
  probe-labelled cysteine peptide fold change: 0.194

## APOH_P02749_124_CTEEGK (UniProt P02749)
Sequence of UniProt P02749 (P02749 whole entry, looked up): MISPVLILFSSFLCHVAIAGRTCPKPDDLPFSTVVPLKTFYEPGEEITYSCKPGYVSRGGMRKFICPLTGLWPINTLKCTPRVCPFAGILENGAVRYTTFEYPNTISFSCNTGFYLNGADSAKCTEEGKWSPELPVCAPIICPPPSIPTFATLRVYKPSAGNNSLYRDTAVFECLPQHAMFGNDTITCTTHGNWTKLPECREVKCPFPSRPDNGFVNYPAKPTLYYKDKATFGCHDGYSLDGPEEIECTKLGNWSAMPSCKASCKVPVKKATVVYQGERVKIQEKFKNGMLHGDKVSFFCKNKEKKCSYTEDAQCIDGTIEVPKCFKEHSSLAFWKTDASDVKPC
10 µM
  probe-labelled cysteine peptide fold change: 0.632
50 µM
  probe-labelled cysteine peptide fold change: 0.551

## ASMTL_O95671_274_AEAGEAGQATAEAECHR (UniProt O95671)
10 µM
  probe-labelled cysteine peptide fold change: -0.103
50 µM
  probe-labelled cysteine peptide fold change: -0.158

## ANTXR1_Q9H6X2_257_VLCSFK (UniProt Q9H6X2)
10 µM
  probe-labelled cysteine peptide fold change: 0.067
50 µM
  probe-labelled cysteine peptide fold change: 0.257

## ALG11_Q2TAA5_72_NQMVIAFFHPYCNAGGGGER (UniProt Q2TAA5)
10 µM
  probe-labelled cysteine peptide fold change: -0.0377
50 µM
  probe-labelled cysteine peptide fold change: -0.618

## AGPS_O00116_226_IVNLACK (UniProt O00116)
10 µM
  probe-labelled cysteine peptide fold change: 0.221
50 µM
  probe-labelled cysteine peptide fold change: 0.311

## ATIC_P31939_101_VVACNLYPFVK (UniProt P31939)
10 µM
  probe-labelled cysteine peptide fold change: -0.0132
50 µM
  probe-labelled cysteine peptide fold change: 0.0726

## APTX_Q7Z2E3_161_DAAQEAEAGTGLEPGSNSGQCSVPLK (UniProt Q7Z2E3)
10 µM
  probe-labelled cysteine peptide fold change: 0.282
50 µM
  probe-labelled cysteine peptide fold change: -0.342

## ATP5S_Q99766_134_CHYIEDDCLLR (UniProt Q99766)
10 µM
  probe-labelled cysteine peptide fold change: -0.0886
50 µM
  probe-labelled cysteine peptide fold change: 0.0874

## AKAP17A_Q02040_17_AAATIVHDTSEAVELCPAYGLYLK (UniProt Q02040)
10 µM
  probe-labelled cysteine peptide fold change: 0.583
50 µM
  probe-labelled cysteine peptide fold change: 0.399

## ATF6_P18850_321_ESACQSR<|>ATF6B_Q99941_340_ESACQSR (UniProt Q99941+P18850)
10 µM
  probe-labelled cysteine peptide fold change: 0.753
50 µM
  probe-labelled cysteine peptide fold change: 1.73

## ARRB2_P32121_270_CPVAQLEQDDQVSPSSTFCK (UniProt P32121)
Sequence of UniProt P32121 (P32121 whole entry, looked up): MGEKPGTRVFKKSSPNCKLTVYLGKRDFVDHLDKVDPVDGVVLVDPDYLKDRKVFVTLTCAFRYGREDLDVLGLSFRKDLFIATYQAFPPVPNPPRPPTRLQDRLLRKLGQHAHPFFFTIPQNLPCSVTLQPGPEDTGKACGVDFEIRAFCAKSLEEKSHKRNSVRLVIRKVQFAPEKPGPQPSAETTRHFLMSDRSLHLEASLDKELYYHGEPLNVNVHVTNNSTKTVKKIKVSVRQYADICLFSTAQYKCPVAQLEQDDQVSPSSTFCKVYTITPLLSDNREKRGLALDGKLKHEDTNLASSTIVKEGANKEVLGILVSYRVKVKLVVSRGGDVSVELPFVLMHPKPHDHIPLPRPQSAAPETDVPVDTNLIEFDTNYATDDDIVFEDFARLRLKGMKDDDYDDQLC
10 µM
  probe-labelled cysteine peptide fold change: 0.677
50 µM
  probe-labelled cysteine peptide fold change: 0.57

## AKAP8_O43823_392+395_IQFACSVCK (UniProt O43823)
10 µM
  probe-labelled cysteine peptide fold change: -0.0142
50 µM
  probe-labelled cysteine peptide fold change: 0.0345

## ARPC1B_O15143_227_VAWVSHDSTVCLADADK (UniProt O15143)
10 µM
  probe-labelled cysteine peptide fold change: 0.316
50 µM
  probe-labelled cysteine peptide fold change: 0.0213

## ANXA11_P50995_384_FNAVLCSR (UniProt P50995)
10 µM
  probe-labelled cysteine peptide fold change: -0.0174
50 µM
  probe-labelled cysteine peptide fold change: -0.0325

## ANKRD50_Q9ULJ7_113_QALAFHFCK (UniProt Q9ULJ7)
10 µM
  probe-labelled cysteine peptide fold change: 0.472
50 µM
  probe-labelled cysteine peptide fold change: 0.778

## ARHGAP25_P42331_154_VAGTPCGVFGQR (UniProt P42331)
10 µM
  probe-labelled cysteine peptide fold change: 0.0288
50 µM
  probe-labelled cysteine peptide fold change: -0.103

## AP2A1_O95782_492_TVFEALQAPACHENMVK (UniProt O95782)
10 µM
  probe-labelled cysteine peptide fold change: 0.179
50 µM
  probe-labelled cysteine peptide fold change: 0.0904

## ARFGEF2_Q9Y6D5_76_YFLPFELACQSK<|>ARFGEF1_Q9Y6D6_88_YFLPFELACQSK (UniProt Q9Y6D6+Q9Y6D5)
10 µM
  probe-labelled cysteine peptide fold change: -0.179
50 µM
  probe-labelled cysteine peptide fold change: -0.147

## ANKRD10_Q9NXR5_140_SGSLECISALVANGAHVDLR (UniProt Q9NXR5)
Sequence of UniProt Q9NXR5 (Q9NXR5 whole entry): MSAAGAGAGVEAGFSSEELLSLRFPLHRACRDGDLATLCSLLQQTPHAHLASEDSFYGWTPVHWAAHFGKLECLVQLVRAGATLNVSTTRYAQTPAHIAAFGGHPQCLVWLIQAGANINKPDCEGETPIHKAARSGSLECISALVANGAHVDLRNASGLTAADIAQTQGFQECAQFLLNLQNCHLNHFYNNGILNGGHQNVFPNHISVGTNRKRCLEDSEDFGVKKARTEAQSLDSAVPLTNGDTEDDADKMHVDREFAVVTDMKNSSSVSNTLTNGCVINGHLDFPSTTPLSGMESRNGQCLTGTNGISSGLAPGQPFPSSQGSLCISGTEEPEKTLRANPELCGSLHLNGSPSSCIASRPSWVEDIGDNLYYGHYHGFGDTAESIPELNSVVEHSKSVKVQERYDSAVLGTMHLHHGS
10 µM
  probe-labelled cysteine peptide fold change: -0.314
50 µM
  probe-labelled cysteine peptide fold change: -0.119
